Measurements: PubChem BioAssay
A number with no mark means an inactive call.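 Rule for the calls, unless noted: active = NADPH fluorescence slope more negative than the mean of all samples by about 3 SD, 99.7% confidence; inactive = the rest.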

Each compound was assayed against Voltage-gated potassium channel subunit beta-2 (Rattus norvegicus) (UniProt P62483) (assay: KvBeta enzyme negative modulators, primary screen, biochemical, NADPH fluorescence (AID 622;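 active = fluorescence slope higher than the sample average by over 3 SD, cut at about -0.22 in these data, passing the limit was not always enough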;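 note: slope of raw intensity against log time taken from 70 to 1610 s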)). Settings: recombinant KvBeta, 4-cyanobenzaldehyde reduction, at 10 µM, active compounds read high.
Sequence of Voltage-gated potassium channel subunit beta-2 (Rattus norvegicus) (P62483 whole entry, looked up): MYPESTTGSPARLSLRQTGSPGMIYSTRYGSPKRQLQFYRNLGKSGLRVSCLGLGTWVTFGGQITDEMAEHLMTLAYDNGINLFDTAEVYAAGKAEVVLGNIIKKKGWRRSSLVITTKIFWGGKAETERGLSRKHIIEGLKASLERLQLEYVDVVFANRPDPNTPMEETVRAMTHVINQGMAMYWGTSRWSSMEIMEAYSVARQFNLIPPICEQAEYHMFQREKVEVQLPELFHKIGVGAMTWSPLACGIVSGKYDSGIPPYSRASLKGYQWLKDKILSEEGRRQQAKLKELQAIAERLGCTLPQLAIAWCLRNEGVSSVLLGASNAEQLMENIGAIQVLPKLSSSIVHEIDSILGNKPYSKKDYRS

| SMILES | fluorescence slope |
| --- | --- |
| Cc1nc2c(-c3ccc(F)cc3)c(C)nn2c(C)c1CCC(=O)NC(C)CCc1ccco1 (stereo not drawn) | -0.568 |
| CCOC(=O)N1CCC(NC(=O)CSCc2nc(-c3cccc(OC)c3)oc2C)CC1 | -0.498 |
| Cn1c(=O)[nH]c(=O)c2c1nc(NC1CCCCC1)n2CC(=O)NC1CCCCC1 | -0.4 |
| O=S(=O)(Nc1ccc(Cc2ccncc2)cc1)N1CCCC1 | -0.52 |
| CCOc1ccc2nc(NC(=O)CSc3nnnn3C3CCCCC3)sc2c1 | -0.393 |
| COc1ccccc1OCCCCNCCO | -0.434 |
| Cc1cccc(-n2ncc3c(NCCCO)ncnc32)c1 | -0.582 |
| COc1cc(NC(=O)Nc2cccc(Cl)c2)c(OC)cc1NC(=O)CN1CCCCC1 | -0.407 |
| CCOC(=O)N1CCN(C(=O)c2n[nH]c(=O)c3ccccc23)CC1 | -0.591 |
| C=CCN1C(=O)C2(C(C#N)=C(N)Oc3n[nH]c(CCC)c32)c2ccccc21 (stereo not drawn) | -0.625 |
| CCOc1ccc2[nH]c(=O)c(C(c3nnnn3CC3CCCO3)N3CCc4ccccc4C3)cc2c1 (stereo not drawn) | -0.598 |
| Cn1c(Cc2ccccc2)nnc1SCC(=O)N1CCOCC1 | -0.276 |
| CC1=C(C(=O)OC2CCCCC2)C(c2ccc(C)o2)C2=C(CC(C)(C)CC2=O)N1 (stereo not drawn) | -0.25 |
| O=S(=O)(NC1CCCCC1NS(=O)(=O)c1ccc(F)cc1)c1ccc(F)cc1 (stereo not drawn) | -0.503 |
| CCOC(=O)c1ccc(NC(=O)Cn2cc3c(n2)CCC(C)C3)cc1 (stereo not drawn) | -0.485 |
| O=C(O)C1CC(=O)N(CCOc2ccccc2)C1 (stereo not drawn) | -0.41 |
| COC(=O)c1ccc(NC(=O)C(C)N2C(=O)c3ccccc3C2=O)cc1 (stereo not drawn) | -0.614 |
| COc1ccc(N2CCN(C(=O)COc3ccc4ccccc4c3)CC2)cc1 | -0.468 |
| Cn1cc(CN2CCc3ccccc3C2)c2ccccc21 | -0.408 |
| COC(=O)c1cn(NC(=O)c2cccnc2)c(=O)c2ccccc12 | -0.538 |

| SMILES | fluorescence slope |
| --- | --- |
| Cn1c(C(=O)NCCCN2CCCCCC2)cc2c(=O)n(C)c3ccccc3c21 | -0.639 |
| O=C(Nc1nccs1)c1ccc(COc2ccccc2Br)o1 | -0.487 |
| CC(C)Cn1c(CN(Cc2ccccc2)Cc2ccccc2)nc2c1c(=O)n(C)c(=O)n2C | -0.518 |
| Cc1ccc(CCNC(=O)CC2Oc3ccc(C)cc3NC2=O)cc1 (stereo not drawn) | -0.558 |
| COc1cc2c(=O)n(Cc3ccccc3)c(=O)n(CC(=O)NCc3ccco3)c2cc1OC | -0.37 |
| O=C(Nc1ccc(Cl)cn1)c1cccnc1 | -0.473 |
| CCSc1nc2ccccc2n1CC(N)=O | -0.449 |
| CC1(c2ccc(Cl)cc2)NC(=O)N(CC(=O)NC(=O)NCc2ccco2)C1=O (stereo not drawn) | -0.399 |
| O=C(Nn1cnnc1)C1Cc2ccccc2CN1S(=O)(=O)c1ccc(F)cc1 (stereo not drawn) | -0.481 |
| Cc1cc(NCCN2CCCCC2)n2c(nc3ccccc32)c1C#N | -0.526 |
| CCCSc1nnc(-c2ccccc2NC(=O)CC)c(=O)[nH]1 | -0.412 |
| O=C(NCc1ccco1)c1ccc2c(=O)n(CC3CCCO3)c(=S)[nH]c2c1 (stereo not drawn) | -0.501 |
| C[C@@H]1C[C@H](O)c2cc(Cl)ccc2N1 | -0.594 |
| COc1cccc(NC(=O)COC(=O)c2cccnc2)c1 | -0.503 |
| NC(=O)CCS(=O)(=O)CCN1CCCCC1 | -0.435 |
| Cn1c(=O)n(CCN2CCOCC2)c(=O)c2c1nc1n2CCN1c1ccccc1 | -0.564 |
| COC(=O)CSc1nnc(-c2cccs2)n1-c1ccc(Cl)cc1 | -0.482 |
| COc1ccc(NC(=O)C(C)Oc2ccc(/C(C)=N\O)cc2)cc1 (stereo not drawn) | -0.307 |
| CCOC(=O)c1ccccc1NC(=O)c1cccnc1 | -0.504 |

Each compound was assayed against Voltage-gated potassium channel subunit beta-2 (Rattus norvegicus) (UniProt P62483) (assay: KvBeta positive modulators, primary screen, biochemical, NADPH fluorescence (AID 623;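 note: fluorescence intensity change per second fitted from 20 to 320 s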)). Settings: Recombinant KvBeta, NADPH fluorescence decrease slope, 10 min; at 10 µM; active compounds read low.

| SMILES | NADPH fluorescence slope |
| --- | --- |
| Cc1nc2c(-c3ccc(F)cc3)c(C)nn2c(C)c1CCC(=O)NC(C)CCc1ccco1 (stereo not drawn) | -3.3e-05 |
| CCOC(=O)N1CCC(NC(=O)CSCc2nc(-c3cccc(OC)c3)oc2C)CC1 | -5.4e-05 |
| Cn1c(=O)[nH]c(=O)c2c1nc(NC1CCCCC1)n2CC(=O)NC1CCCCC1 | 8.4e-06 |
| O=S(=O)(Nc1ccc(Cc2ccncc2)cc1)N1CCCC1 | 1.2e-05 |
| CCOc1ccc2nc(NC(=O)CSc3nnnn3C3CCCCC3)sc2c1 | -3.7e-05 |
| COc1ccccc1OCCCCNCCO | -3.7e-05 |
| Cc1cccc(-n2ncc3c(NCCCO)ncnc32)c1 | -1.5e-05 |
| COc1cc(NC(=O)Nc2cccc(Cl)c2)c(OC)cc1NC(=O)CN1CCCCC1 | -4e-05 |
| CCOC(=O)N1CCN(C(=O)c2n[nH]c(=O)c3ccccc23)CC1 | -2.8e-05 |
| C=CCN1C(=O)C2(C(C#N)=C(N)Oc3n[nH]c(CCC)c32)c2ccccc21 (stereo not drawn) | -3.8e-05 |
| CCOc1ccc2[nH]c(=O)c(C(c3nnnn3CC3CCCO3)N3CCc4ccccc4C3)cc2c1 (stereo not drawn) | -8.5e-06 |
| Cn1c(Cc2ccccc2)nnc1SCC(=O)N1CCOCC1 | -4.7e-05 |
| CC1=C(C(=O)OC2CCCCC2)C(c2ccc(C)o2)C2=C(CC(C)(C)CC2=O)N1 (stereo not drawn) | -1.1e-05 |
| O=S(=O)(NC1CCCCC1NS(=O)(=O)c1ccc(F)cc1)c1ccc(F)cc1 (stereo not drawn) | -3.7e-06 |
| CCOC(=O)c1ccc(NC(=O)Cn2cc3c(n2)CCC(C)C3)cc1 (stereo not drawn) | 2.3e-05 |
| O=C(O)C1CC(=O)N(CCOc2ccccc2)C1 (stereo not drawn) | 4.3e-05 |
| COC(=O)c1ccc(NC(=O)C(C)N2C(=O)c3ccccc3C2=O)cc1 (stereo not drawn) | 5.9e-06 |
| COc1ccc(N2CCN(C(=O)COc3ccc4ccccc4c3)CC2)cc1 | -5.8e-05 |
| Cn1cc(CN2CCc3ccccc3C2)c2ccccc21 | -0.000148 |
| COC(=O)c1cn(NC(=O)c2cccnc2)c(=O)c2ccccc12 | -6.1e-05 |

| SMILES | NADPH fluorescence slope |
| --- | --- |
| Cn1c(C(=O)NCCCN2CCCCCC2)cc2c(=O)n(C)c3ccccc3c21 | -4.1e-06 |
| O=C(Nc1nccs1)c1ccc(COc2ccccc2Br)o1 | -5.4e-05 |
| CC(C)Cn1c(CN(Cc2ccccc2)Cc2ccccc2)nc2c1c(=O)n(C)c(=O)n2C | -1.8e-05 |
| Cc1ccc(CCNC(=O)CC2Oc3ccc(C)cc3NC2=O)cc1 (stereo not drawn) | 1.2e-05 |
| COc1cc2c(=O)n(Cc3ccccc3)c(=O)n(CC(=O)NCc3ccco3)c2cc1OC | 9e-06 |
| O=C(Nc1ccc(Cl)cn1)c1cccnc1 | 1.1e-05 |
| CCSc1nc2ccccc2n1CC(N)=O | -0.000317 |
| CC1(c2ccc(Cl)cc2)NC(=O)N(CC(=O)NC(=O)NCc2ccco2)C1=O (stereo not drawn) | -4.4e-05 |
| O=C(Nn1cnnc1)C1Cc2ccccc2CN1S(=O)(=O)c1ccc(F)cc1 (stereo not drawn) | -2.7e-05 |
| Cc1cc(NCCN2CCCCC2)n2c(nc3ccccc32)c1C#N | -4.4e-05 |
| CCCSc1nnc(-c2ccccc2NC(=O)CC)c(=O)[nH]1 | -4.2e-05 |
| O=C(NCc1ccco1)c1ccc2c(=O)n(CC3CCCO3)c(=S)[nH]c2c1 (stereo not drawn) | -2.2e-05 |
| C[C@@H]1C[C@H](O)c2cc(Cl)ccc2N1 | -1.8e-05 |
| COc1cccc(NC(=O)COC(=O)c2cccnc2)c1 | -6.6e-05 |
| NC(=O)CCS(=O)(=O)CCN1CCCCC1 | 4.4e-05 |
| Cn1c(=O)n(CCN2CCOCC2)c(=O)c2c1nc1n2CCN1c1ccccc1 | 2.6e-05 |
| COC(=O)CSc1nnc(-c2cccs2)n1-c1ccc(Cl)cc1 | -1.6e-05 |
| COc1ccc(NC(=O)C(C)Oc2ccc(/C(C)=N\O)cc2)cc1 (stereo not drawn) | 3.7e-05 |
| CCOC(=O)c1ccccc1NC(=O)c1cccnc1 | 2.4e-05 |
